Dicer inh: inhibitors of Dicer pre-microRNA processing, primary screen, biochemical, cat-ELCCA, chemiluminescence; z-score at 25 µM; 47,000 compounds, 6% hits; cat-ELCCA pre-miR-21 Dicer processing; active compounds read high; AID 1347074, 2019; in the data active = z-score above about 3, passing the limit was not always enough;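 note: plate controls were vehicle for no effect and no enzyme for full effect; higher signal means more uncleaved substrate so more Dicer inhibition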
* = called active by the depositor. Many of the other results were omitted from the sample, so hits are more common in it than they were.

SMILES	Dicer inh
Cc1cccc2c(=O)c(C(=O)O)c[nH]c12	0.73
CCCC1=C(C(=O)OCC)C(c2ccccc2F)n2c(nc3ccccc32)N1 (configuration not stated)	0.12
O=C(Nc1cccc2cccnc12)c1cccs1	-1.1
CC(C)Cn1c(NC2CCCCC2)nc2c1c(=O)[nH]c(=O)n2C	0.18
CCOc1cc(C(Nc2ccccn2)c2ccc3cccnc3c2O)ccc1O (configuration not stated)	11
CCSc1sc(C(=O)O)c(-c2ccc(Cl)cc2)c1C#N	0.05
Cc1ccccc1-c1nc2sc3c(c2c(=O)o1)CCC3	0.99
COCc1cc(C)nc(N2CCN(Cc3ccccc3)CC2)c1C#N	0.42
CCOC(=O)Nc1cc(C(=O)OC)ccc1C(=O)OC	2.1
c1nc(N2CCCC2)c2ccsc2n1	-0.74
Cc1ccc(NS(=O)(=O)c2sc3ccc(Cl)cc3c2C)cc1	1.4
O=C(C1=C(O)C(=O)N(CCCN2CCOCC2)C1c1cccnc1)c1ccco1 (configuration not stated)	-0.25
CO/C(N)=N/C(=S)Nc1ccc(C(C)C)cc1	-0.23
O=C1CSC2(C(=O)Nc3ccccc32)N1c1ccccc1 (configuration not stated)	-0.52
NC(=O)c1ccc(-n2nnnc2SCc2ccccc2Br)cc1	4*
Cc1nonc1NC(=O)OC(C)C	2.2
Cc1ccc(-c2nc(N)sc2C)cc1	0.07
Cc1cc(C)c(C(N)=O)c(CC(C)(C)C(=O)O)c1	-0.04
N#Cc1cccnc1N1CCN(C(=O)Nc2ccc(OC(F)(F)F)cc2)CC1	3.1*
C/C(=N\NC(=S)NCC1CCCO1)c1cccs1 (configuration not stated)	0.73
Cc1cc(NC(=O)CCCC(=O)O)no1	0.56
COC(OC)C(C)NC(=O)NC(=O)c1c(F)cccc1F (configuration not stated)	-0.55
O=C1C=C(NCCc2ccccc2)CC(c2ccco2)C1 (configuration not stated)	5.7*
O=C(O)c1cc(-c2cccc(Br)c2)nc2cc(C(F)(F)F)cc(C(F)(F)F)c12	-2
COc1ccc(NC2CC(=O)N(c3cccc4ccccc34)C2=O)cc1 (configuration not stated)	-0.63
SMILES	Dicer inh
COc1ccc(-c2nn3c(-c4ccccc4)nnc3s2)cc1	-0.84
Cc1nnc(SCC(=O)c2c[nH]c3ccccc23)n1C1CCCCC1	1.1
O=C(CSc1ncccc1C(F)(F)F)c1ccc(Cl)cc1	-0.94
O=C(Nc1ccc(F)cc1F)C(=S)NCc1cccs1	-0.05
CN1c2ccccc2C(C)(C)C12C=Cc1cc(O)ccc1O2 (configuration not stated)	15*
Cc1cc(C)c(CSC2=NCCS2)c(C)c1	-1.2
COc1ccc(-c2csc3nc(-c4ccc(F)cc4)oc(=O)c23)cc1	0.76
CCNS(=O)(=O)c1ccc2c(c1)C(=O)c1cc(S(=O)(=O)NCC)ccc1-2	-0.19
Cc1onc(-c2c(Cl)cccc2Cl)c1NC(=O)NC(=O)C12CC3CC(CC(C3)C1)C2	0.74
Cn1c(=O)c2c(-c3ccccc3)n3c4ccccc4nc(-c4ccncc4)c3c2n(C)c1=O	0.25
COC(=O)C1=C(C)NC2=C(C(=O)CC(C)(C)C2)C1c1ccc(C)s1 (configuration not stated)	0.13
CCOC(=O)c1[nH]ncc1-c1ccc(Cl)cc1Cl	0.41
Cc1cc(C)nc(NS(=O)(=O)c2ccc(N=Cc3ccccc3O)cc2)n1	0.45
CCN(CC)c1ccc(Nc2nc(-c3sc(N)nc3C)cs2)cc1	-0.11
Cc1nn(-c2ccccc2)cc1/C=N/Nc1nc2ccccc2s1	2.2
COc1ccc(/C=C2/NC(=S)NC2=O)c(Cl)c1OC	-0.81
O=C(C1=NOC2(C(=O)c3ccccc3C2=O)C1c1ccccc1)c1ccccc1 (configuration not stated)	3.9*
Cn1c(=O)c2c(nc(N/N=C/c3cccc(O)c3)n2Cc2ccccc2Br)n(C)c1=O	3.4*
CCC(=O)c1cn(CC(=O)N2CCOCC2)c2ccccc12	-0.16
Cc1ccc(-c2cn3ccc(C)cc3n2)cc1	1.1
CCOC(=O)c1cnc2cc(Cl)c(F)cc2c1N1CC(C)OC(C)C1 (configuration not stated)	11*
COc1ccc(-c2nnc(SCc3ccc(Br)cc3)o2)c(OC)c1	67
Cc1ccccc1-c1nc2cc(N)ccc2o1	5.7
Cc1ccc(S(=O)(=O)N2CCN(S(=O)(=O)c3ccc4ccccc4c3)CC2)cc1	3.4*
CCCCSC1=C(C#N)C(=O)NC(CC(C)C)S1 (configuration not stated)	2.9
SMILES	Dicer inh
COC(=O)CC1=NN(c2nc3ccccc3[nH]2)C(=O)C1	5.3*
O=[N+]([O-])c1cc(Cl)ccc1Sc1ccccn1	0.16
Cc1cc(Cl)cc2c1C(=O)/C(=C\c1cccnc1)S2	-0.04
N#C/C(=C\c1ccc(Cl)cc1Cl)C(N)=S	-0.55
O=C(O)CCc1nc2ccc(C(=O)O)cc2[nH]1	3.7*
CC(C)Cn1c(SCC(=O)c2ccc(Br)cc2)nc2ccccc2c1=O	-1.2
COc1ccc(C2C(C(=O)OC(C)C)=C(C)Nc3nc4ccccc4n32)cc1OC (configuration not stated)	0.71
N=C(N)SCc1cccc(Cl)c1	1.3
COc1ccccc1C1CC(=O)C2=C(C1)NC(C)=C(C(=O)OCCOC(C)C)C2c1ccsc1 (configuration not stated)	-0.82
CC12CCC(C1)C(C)(C)C2NC(=O)c1cccc([N+](=O)[O-])c1 (configuration not stated)	0.15
Cc1csc2c(=O)n(CCN3CCSCC3)c(=O)[nH]c12	5.9*
COc1ccc(-c2c(C)nn3c(N)c(-c4ccc(Cl)cc4)cnc23)cc1OC	5.5
Cc1nnc(N2C(=O)c3oc4ccccc4c(=O)c3C2c2cccc(OCc3ccccc3)c2)s1 (configuration not stated)	-0.16
COc1ccc(CCN2C(=O)C(C)SC2c2cccnc2)cc1 (configuration not stated)	4.2*
COc1ccc(-c2nnc3c4ccccc4c(C)nn23)cc1S(=O)(=O)NC(C)C	5*
CCCCCC(=O)Nc1nc2c(s1)Cc1ccccc1-2	-0.32
Cc1cccc(CN2CCN(Cc3c[nH]c4ccccc34)CC2)c1	1.7
O=C(CCc1ccc(O)cc1)NNC(=S)Nc1ccc(Cl)c(Cl)c1	0.05
Nc1nc(-c2cccs2)cs1	-0.87
CC1=C(C(=O)OCCOC(C)C)C(c2cccc(Cl)c2)C2=C(CC(c3cccs3)CC2=O)N1 (configuration not stated)	-0.16
Fc1ccc(-c2nc3c4c5c(sc4ncn3n2)CCCC5)cc1	4*
O=C(Nc1ccc(N2C(=O)c3cccnc3C2=O)cc1)c1cccs1	-1.4
CCOC(=O)c1ccc2c3c(onc13)-c1ccccc1C2=O	-1.1

Assay outcomes (PubChem)
